Rab9 promoter act: qHTS Assay for Rab9 Promoter Activators | Huh7 Rab9 promoter-luciferase reporter, luminescence, 24 h | Potency, µM (series often up to 9.22 µM), for the others: at the top dose activation, negative = inhibition, usual class: activators | AID 485297, 2010 | 320,000 tested, 2.8% active; further: % of control where 0% means no effect; nearly all actives have a fitted effect of over 60% in size
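Stable Rab9-luc Huh7, 1500 cells/well, 2 h settle; cmpd in DMSO, 24 h, 37 °C/5% CO2; luciferase reagent 10 min RT; luminescence.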
SMN2 splice up: qHTS Assay for Enhancers of SMN2 Splice Variant Expression. HEK293 SMN2-luciferase splicing reporter, luminescence, 30-36 h. Potency, µM (highest dose often 46.1 µM), for inactives: at the top dose activity change, positive = activation, hits mostly activators. 210,000 tested, 2.8% active. AID 1458, 2008; further: % of control where 0% means no effect; nearly all actives have a fitted effect of over 55% in size
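qHTS luciferase splicing reporter: luminescence rises when SMN2 exon 7 is included in transfected HEK293 cells. Compound exposure lasted 30-36 h at 37C, with 4.5 mM final sodium butyrate as control, followed by a ONE-Glo read.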
NPC1 prom act: qHTS Assay for NPC1 Promoter Activators. Huh7 NPC1 promoter luciferase reporter, 24 h. AID 485313, 2010. Potency, µM (series often up to 9.22 µM), for inactives: at the highest dose activation, hits mostly activators. 320,000 tested, 2.4% active; further: % of control where 0% means no effect; nearly all actives have a fitted effect of over 60% in size
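Readout is luciferase luminescence, reflecting NPC1 promoter activation in stably transfected Huh7 cells after 24 h compound exposure at 37 °C in reduced-serum medium with 10% FBS.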
ELG1 genotox: qHTS screen for small molecules that induce genotoxicity in human embryonic kidney (HEK293T) cells expressing luciferase-tagged ELG1; HEK293T ELG1-luciferase reporter, luminescence, 16 h; Potency, µM (highest dose often 46 µM), inactives show at the top dose activity change, positive = activation, most hits filed as activators; 330,000 tested, 1.3% active; further: % of control where 0% means no effect; nearly all actives have a fitted effect of over 60% in size
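HEK293T cells expressing luciferase-tagged ELG1 were exposed to compound or DMSO vehicle for 16 hr at 37 °C and 5% CO2. Luciferase activity was then measured with ONE-Glo after 30 min at room temperature.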
FLuc counter: qHTS profiling assay for firefly luciferase inhibitor/activator using purifed enzyme and Km concentrations of substrates (counterscreen for miR-21 project); Luciferin 4-monooxygenase (Photinus pyralis), P08659; purified FLuc, Km substrates, luminescence inhibition; Potency, µM (highest dose often 57.5 µM), inactives show at the highest dose activity change, negative = inhibition, actives largely listed as inhibitors; 360,000 tested, 6.9% active;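 further: plate controls were vehicle for no effect and reference inhibitor for full effect; nearly all actives have a fitted effect of over 55% in size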
Target sequence (P08659 whole entry, looked up): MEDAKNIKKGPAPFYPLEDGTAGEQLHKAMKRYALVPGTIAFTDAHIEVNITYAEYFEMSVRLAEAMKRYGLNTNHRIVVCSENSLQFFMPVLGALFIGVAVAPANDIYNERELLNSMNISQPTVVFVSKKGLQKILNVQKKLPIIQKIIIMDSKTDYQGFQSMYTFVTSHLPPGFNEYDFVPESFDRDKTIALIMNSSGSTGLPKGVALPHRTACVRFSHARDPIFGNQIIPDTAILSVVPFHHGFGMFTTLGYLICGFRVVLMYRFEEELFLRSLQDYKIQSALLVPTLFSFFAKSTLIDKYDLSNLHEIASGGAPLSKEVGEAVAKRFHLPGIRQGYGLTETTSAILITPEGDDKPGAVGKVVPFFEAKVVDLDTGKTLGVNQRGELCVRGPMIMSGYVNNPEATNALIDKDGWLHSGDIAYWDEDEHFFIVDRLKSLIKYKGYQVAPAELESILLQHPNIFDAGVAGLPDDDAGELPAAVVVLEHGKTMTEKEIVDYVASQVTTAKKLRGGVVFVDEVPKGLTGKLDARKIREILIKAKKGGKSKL
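Purified P. pyralis luciferase (10nM final) with 10uM D-luciferin and 10uM ATP (Km levels) in 50mM Tris acetate pH 7.5, 10mM Mg acetate, 0.01% Tween-20, 0.05% BSA; qHTS 6-point titration, ~60 µM downward; luminescence read.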
ELG1 DNA repair: qHTS screen for small molecules that inhibit ELG1-dependent DNA repair in human embryonic kidney (HEK293T) cells expressing luciferase-tagged ELG1; HEK293T ELG1-luciferase reporter, luminescence, 16 h; DNA damage induced by 5-fluorouridine; 330,000 tested, 2.3% active; Potency, µM (top dose mostly 46.1 µM), for inactives: at the highest dose activity change, negative = inhibition, actives largely listed as inhibitors; AID 504467, 2011; further: on the % scale 0 is the no-effect control and ±100 the full control effect; nearly all actives have a fitted effect of over 55% in size
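DMSO vehicle served as the neutral condition. Each well held 2,000 cells given 5-fluorouridine plus compound; after 16 hr at 37 °C/5% CO2, ONE-Glo was added and luciferase measured 30 min later.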
Starred values were filed as active, the others as inactive; ? = inconclusive; . = not tested or not shown; [ ] = another dose, or the depositor's remark. Sampled rows, rich in hits. Any-hit rate of the full collection: about 9.4%. The call rests on the fitted dose curve; in most records, active means well fitted curve in the direction sought with a large enough effect; inconclusive means small, poorly fitted or top-dose-only effect, or another doubt; inactive means no such curve, though single readings can be large; an effect the other way counts as inactive or inconclusive. Potency means the concentration at half of the fitted maximal effect.

SMILES	Rab9 promoter act	SMN2 splice up	NPC1 prom act	ELG1 genotox	FLuc counter	ELG1 DNA repair
CCOc1ccc(NC(=O)c2cc(OC)nc3ccccc23)cc1	-25%	.	-18%	18%	-10%	?
CC(=O)N1CCc2c(sc3c2c(=O)n(CCc2ccccc2)c(=O)n3Cc2ccc(F)cc2)C1	.	-3%	.	.	2%	.
Cc1cc(C)c2c(CC(=O)Nc3ccc(S(=O)(=O)N4CCCC(C)C4)cc3)coc2c1 (stereo not drawn)	.	14%	.	.	-3%	.
CN(C(=O)CSc1nc2ccccc2o1)C1CCCCC1	2.8µM*	.	2.2µM*	?	7.6µM*	?
COc1ccc2c(CC(=O)N3CCc4ccccc43)coc2c1	3.2µM*	16µM*	2µM*	?	3.4µM*	?
O=C1c2cccc3cccc(c23)C(=O)N1CC1CCN(S(=O)(=O)c2ccc(F)cc2)CC1	-2%	-31%	-2%	-2%	2%	21µM*
COc1cccc(CN(C(=O)c2oc3cc(C)ccc3c2C)C2CCS(=O)(=O)C2)c1 (stereo not drawn)	.	-1%	.	.	5%	.
O=C(O)CCNc1ncnc2nc[nH]c12	.	-3%[9.22 µM]	.	.	.	.
O=C(Nc1ccccn1)c1ccc(COc2ccccc2Cl)o1	26%	14%	0%	?	17µM*	?
COc1cc(-c2nnc(-c3cccnc3)o2)cc(OC)c1OC	-1%	39%	-2%	10%	3%	?
COc1cccc(CNC(=O)c2ccc(NC(=O)N3CCCCc4ccccc43)cc2)c1	.	.	.	.	-10%	.
O=C(O)c1c(Cl)nc2ccccn12	8%	1%	-5%	0%	2%	-9%
CCN(CC)S(=O)(=O)c1ccc(NC(=O)c2cccs2)cc1	-3%	.	-6%	-1%	2%	-9%
COc1ccc2oc(=Nc3ccccc3)c(-c3nc4ccccc4[nH]3)cc2c1	?	13µM*	?	7.3µM*	6µM*	?
O=C(Nc1ccc(OC(F)(F)F)cc1)NC1COc2ccccc2C1 (stereo not drawn)	.	.	.	.	-4%	.
CC(=O)Nc1ccc(C(=O)COC(=O)c2c(C)noc2C)c(F)c1	-3%	.	0%	0%	?	2%
COc1cccc(CNC(=O)C2CCC(CNS(=O)(=O)c3ccc(Br)s3)CC2)c1 (stereo not drawn)	.	-12%	.	.	3%	.
COc1ccccc1OCc1cc(C(=O)NCCN2CCCC(O)C2)no1 (stereo not drawn)	2%	.	-5%	2%	1%	13%
S=C(NCC1CCCO1)N1CCN(c2ccccc2)CC1 (stereo not drawn)	-7%	7%	-5%	-2%	-4%	?
C(=N\n1cnnc1)/c1cccs1	2%	?	5%	3%	0%	8%
CCOc1cc(-c2noc(-c3cccnc3)n2)ccc1OC	3%	7%	0%	6%	-14%	11%
O=C(Nc1cc(-c2nc3ccccc3s2)ccc1Cl)c1ccc2c(c1)OCO2	1%	8%	-1%	6%	11µM*	?
Cn1c(-c2ccccc2)c(/C=N/NC(=O)c2cccnc2)c2ccccc21	1%	?	21%	-14%	5.4µM*	?
O=C(CCC(=O)c1ccc(Oc2ccccc2)cc1)Nc1cccc(Cl)c1	-1%	0%	0%	1%	1%	19%
CC(=O)OCCCN1c2ccccc2Nc2nnc(-c3ccccc3)cc21	1.6µM*	14µM*	1.8µM*	?	2.4µM*	?
SMILES	Rab9 promoter act	SMN2 splice up	NPC1 prom act	ELG1 genotox	FLuc counter	ELG1 DNA repair
c1ccc(-c2nnn(C34CC5CC(CC(C5)C3)C4)n2)cc1	18%	?	7%	?	17µM*	?
COc1ccc(N=Cc2sc3ccccc3c2Cl)cc1	4%	1%	28%	10%	4.8µM*	?
COc1cccc(OC)c1OCCCOc1cccc2cccnc12	3.2µM*	?	?	13%	17µM*	?
Cc1cc(NC(=O)NCc2ccccc2)c(=O)n(Cc2ccc(F)cc2)c1	5%	.	-3%	3%	1.7µM*	-3%
COC(=O)Cc1c(C)c2cc(Cl)c(OC(=O)c3ccco3)cc2oc1=O	-3%	-17%	-1%	0%	?	17%
C[C@@]1(O)CCOC(=O)C1	.	-12%[20.6 µM]	.	.	.	.
O=C(Nc1ccccc1C(=O)NC(Cc1c[nH]c2ccccc12)C(=O)O)c1ccco1 (stereo not drawn)	0%	3%	-2%	0%	-7%	7%
O=C(NCc1ccccc1Cl)C1CCN(S(=O)(=O)Cc2ccccc2)CC1	.	.	.	.	6%	.
CCCc1ccc(-c2ccc(F)c(N)c2)nc1	0.4µM*	0.71µM*	0.5µM*	?	0.3µM*	?
c1ccc(-c2nnsc2Sc2ccccn2)cc1	23%	-11%	15%	4%	17µM*	?
Cc1ccc(NC(=O)N(Cc2cn(C)c3ccccc23)C2CCCCC2)cc1C	.	11%	.	.	?	.
CCOc1ccc(S(=O)(=O)n2nnc3ccccc32)cc1C	-2%	-11%	-1%	3%	2%	-4%
COc1ccc(-n2nc3ccc(N)cc3n2)cc1Cl	14%	.	21%	?	1.5µM*	?
O=c1c(O)c(-c2cc(O)c(O)c(O)c2)oc2cc(O)cc(O)c12	-8%[46.1 µM]	-11%	1%[46.1 µM]	-8%	?	13%
CCOc1ccc(C(=O)Nc2ccc(-c3nc4cc(CC)ccc4o3)cc2)cc1	.	1%	.	.	0%	.
O=C(Nc1ccc2c(c1)OCO2)c1cc(-c2cccc(O)c2)on1	-2%	.	7%	10%	2.1µM*	0%
Cn1nccc1C(=O)Oc1ccc(/C=N/NC(=O)c2ccccc2O)cc1	9%	-17%	-1%	2%	17µM*	14%
CCOc1ccc(OCc2ccc(C(=O)N/N=C(\C)c3ccccn3)cc2)cc1	-9%	-84%	-2%	?	12µM*	?
O=C(c1ccccc1)c1cnc(Nc2ccc(Cl)c(Cl)c2)s1	4%	-24%	-2%	13%	1%	8%
COc1ccccc1-c1cc(C(=O)Nc2ccccc2C(F)(F)F)no1	.	-7%	.	.	0%	.
